Experimental data: PubChem BioAssay AID1159580 (chemical genetic matrix, 2015)
About 2,000 (36%) of roughly 5,500 compounds were called active. Another 18% or so got no clear call; they are omitted. Cut-off read from the data, not from the text of the source: active = normalized growth mostly below about 0.91 (no sharp cut-off); inconclusive = no clear call, values can overlap the other calls; inactive = mostly above about 0.92. Some of the results follow.

Assay: chemical genetic growth profiling, strain panel (AID 1159580);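 note: tested at 20 µM; growth read once vehicle control cultures reached saturation at 30 °C; 1 = growth at the plate median or of vehicle wells; lower values mean less growth of the strain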
Conditions: S. cerevisiae deletion strains, growth OD

Measured: normalized growth

CN1C[C@H](CNC(=O)OCc2ccccc2)C[C@@H]2c3cccc4c3c(cn4C)C[C@H]21
inactive: locus YAL013W, strain DEP1, hits give low values 0.987 | locus YAL040C, strain CLN3, hits give low values 0.985 | locus YCL061C, strain MRC1 (second series), hits give low values 0.998 | locus YDR150W, strain NUM1, hits give low values 0.994 | locus YDR363W, strain ESC2, hits give low values 1.01 | locus YER002W, strain NOP16, hits give low values 1.04 | locus YJR075W, strain HOC1, hits give low values 0.969 | locus YNL153C, strain GIM3, hits give low values 0.904 | locus YNL175C, strain NOP13, hits give low values 1.01 | locus YNL197C, strain WHI3, hits give low values 0.994 | locus YNL224C, strain SQS1, hits give low values 1.04 | locus YOR083W, strain WHI5 (second series), hits give low values 0.969 | locus YPL055C, strain LGE1, hits give low values 1.02
